Assay results published in PubChem BioAssay.
Several values for one entry are separate records, joined by “and”; a condition that tells them apart may be missing. Equal entries are not always repeated.

Assay: HTB85 osteosarcoma cell growth inhibition, synergistic combos for chromothripsis tumors, BGB or cisplatin IC20 combos (AID 1671453);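 note: cells exposed for 96 hours before readout; 0% = vehicle DMSO and 100% = high DMSO killing control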
Conditions: HTB85 osteosarcoma cells, drug combinations, measured here: with BGB IC20, at 0.5 µM, stronger effect = higher value

SMILES | inhibition [%]
CC(Oc1cc(-c2cnn(C3CCNCC3)c2)cnc1N)c1c(Cl)ccc(F)c1Cl (stereo unspecified) | 0.991
O=C(O)c1cc2cccc([N+](=O)[O-])c2[nH]1 | -41.2
O=c1[nH]c(=O)n(C2CC(O)C(CO)O2)cc1I (stereo unspecified) | -26.8

Same assay, conditions: HTB85 osteosarcoma cells, drug combinations, measured here: with BGB IC20, at 5 µM, stronger effect = higher value

SMILES | inhibition
COc1ccccc1S(=O)(=O)Nc1ccc2c(c1)CN(C)C(=O)N2 | 38.2%
Cc1cc(C#N)cc(C)c1Oc1nc(Nc2ccc(C#N)cc2)nc(N)c1Br | -34.8%
Nc1ncn(C2OC(CO)C(O)C2O)c(=O)n1 (stereo unspecified) | 18.2%
Cc1cc(C)c(Nc2ccnc(Nc3ccc(C#N)cc3)n2)c(C)c1 | 40.8%
COc1ccc(CC(N)C(=O)NC2C(CO)OC(n3cnc4c(N(C)C)ncnc43)C2O)cc1 (stereo unspecified) | 100%
O=c1ccn(C2OC(CO)C(O)C2O)c(=O)[nH]1 (stereo unspecified) | 15% and -44.4%
CC=C1NC(=O)C2CSSCCC=CC(CC(=O)NC(C(C)C)C(=O)N2)OC(=O)C(C(C)C)NC1=O (stereo unspecified) | 99.9%
CN(C)CC(=O)Nc1ccc2[nH]c(=O)c3ccccc3c2c1 | -24.1% and 8.44% and -2.25%
CC1OC(n2cc(F)c(=O)[nH]c2=O)C(O)C1O (stereo unspecified) | -31%
Nc1ccn(C2OC(CO)C(O)C2(F)F)c(=O)n1 (stereo unspecified) | 72.1% and 73.5% and 75.1%
Cc1cn(C2CC(N=[N+]=[N-])C(CO)O2)c(=O)[nH]c1=O (stereo unspecified) | -49% and -21.3%
CC(C=CC(=O)NO)=CC(C)C(=O)c1ccc(N(C)C)cc1 (stereo unspecified) | 99.9%
NC(=S)NN=Cc1ncccc1N | 67.1%
CC(C)(C#N)c1ccc(N2C(=O)OCc3cnc4ccc(-c5cnc6ccccc6c5)cc4c32)cc1 | 14.5%
CC1CN(c2c(F)c(N)c3c(=O)c(C(=O)O)cn(C4CC4)c3c2F)CC(C)N1 (stereo unspecified) | 3.84%
CCCCN(Cc1ccc(C(=O)NO)cc1)C(=O)Nc1ccccc1 | 37.9% and 32.7%
O=c1[nH]cnc2c1ncn2C1OC(CO)C(O)C1O (stereo unspecified) | -15.9% and -25.5%
Cc1cc(C=CC#N)cc(C)c1Nc1ccnc(Nc2ccc(C#N)cc2)n1 | -26.3%
CC(Oc1cc(-c2cnn(C3CCNCC3)c2)cnc1N)c1c(Cl)ccc(F)c1Cl (stereo unspecified) | 44.7%
O=C(O)c1cc2cccc([N+](=O)[O-])c2[nH]1 | -22.3%
O=c1[nH]c(=O)n(C2CC(O)C(CO)O2)cc1I (stereo unspecified) | -4.26%

Same assay, conditions: HTB85 osteosarcoma cells, drug combinations, measured here: with cisplatin IC20, at 0.5 µM, stronger effect = higher value

SMILES | inhibition
COc1ccccc1S(=O)(=O)Nc1ccc2c(c1)CN(C)C(=O)N2 | -13.9%
Cc1cc(C#N)cc(C)c1Oc1nc(Nc2ccc(C#N)cc2)nc(N)c1Br | -9.12%
Nc1ncn(C2OC(CO)C(O)C2O)c(=O)n1 (stereo unspecified) | -13.1%
Cc1cc(C)c(Nc2ccnc(Nc3ccc(C#N)cc3)n2)c(C)c1 | -20.5%
COc1ccc(CC(N)C(=O)NC2C(CO)OC(n3cnc4c(N(C)C)ncnc43)C2O)cc1 (stereo unspecified) | 80.8% and 96.9%
O=c1ccn(C2OC(CO)C(O)C2O)c(=O)[nH]1 (stereo unspecified) | 7.75% and -5.03%
CC=C1NC(=O)C2CSSCCC=CC(CC(=O)NC(C(C)C)C(=O)N2)OC(=O)C(C(C)C)NC1=O (stereo unspecified) | 99.9% and 99.8%
CN(C)CC(=O)Nc1ccc2[nH]c(=O)c3ccccc3c2c1 | -8.52% and 5.14% and 3.46%
CC1OC(n2cc(F)c(=O)[nH]c2=O)C(O)C1O (stereo unspecified) | -26.6%
Nc1ccn(C2OC(CO)C(O)C2(F)F)c(=O)n1 (stereo unspecified) | 91.2% and 91.9% and 89.4%
Cc1cn(C2CC(N=[N+]=[N-])C(CO)O2)c(=O)[nH]c1=O (stereo unspecified) | -19.6% and 10.7%
CC(C=CC(=O)NO)=CC(C)C(=O)c1ccc(N(C)C)cc1 (stereo unspecified) | 99.9%
NC(=S)NN=Cc1ncccc1N | -3.68%
CC(C)(C#N)c1ccc(N2C(=O)OCc3cnc4ccc(-c5cnc6ccccc6c5)cc4c32)cc1 | -23.6%
CC1CN(c2c(F)c(N)c3c(=O)c(C(=O)O)cn(C4CC4)c3c2F)CC(C)N1 (stereo unspecified) | -9.9%
CCCCN(Cc1ccc(C(=O)NO)cc1)C(=O)Nc1ccccc1 | 24.2% and 15.2%
O=c1[nH]cnc2c1ncn2C1OC(CO)C(O)C1O (stereo unspecified) | -32% and -10.1%
Cc1cc(C=CC#N)cc(C)c1Nc1ccnc(Nc2ccc(C#N)cc2)n1 | -28.3%
CC(Oc1cc(-c2cnn(C3CCNCC3)c2)cnc1N)c1c(Cl)ccc(F)c1Cl (stereo unspecified) | 4.34%
O=C(O)c1cc2cccc([N+](=O)[O-])c2[nH]1 | -7.91%
O=c1[nH]c(=O)n(C2CC(O)C(CO)O2)cc1I (stereo unspecified) | -39.9%

Same assay, conditions: HTB85 osteosarcoma cells, drug combinations, measured here: with cisplatin IC20, at 5 µM, stronger effect = higher value

SMILES | inhibition
COc1ccccc1S(=O)(=O)Nc1ccc2c(c1)CN(C)C(=O)N2 | 31.4%
Cc1cc(C#N)cc(C)c1Oc1nc(Nc2ccc(C#N)cc2)nc(N)c1Br | -37.6%
Nc1ncn(C2OC(CO)C(O)C2O)c(=O)n1 (stereo unspecified) | 4.48%
Cc1cc(C)c(Nc2ccnc(Nc3ccc(C#N)cc3)n2)c(C)c1 | 9.74%
COc1ccc(CC(N)C(=O)NC2C(CO)OC(n3cnc4c(N(C)C)ncnc43)C2O)cc1 (stereo unspecified) | 99.9% and 100%
O=c1ccn(C2OC(CO)C(O)C2O)c(=O)[nH]1 (stereo unspecified) | 1.8% and -45.1%
CC=C1NC(=O)C2CSSCCC=CC(CC(=O)NC(C(C)C)C(=O)N2)OC(=O)C(C(C)C)NC1=O (stereo unspecified) | 99.9%
CN(C)CC(=O)Nc1ccc2[nH]c(=O)c3ccccc3c2c1 | -29.8% and -39.5% and -46.8%
CC1OC(n2cc(F)c(=O)[nH]c2=O)C(O)C1O (stereo unspecified) | -40.3%
Nc1ccn(C2OC(CO)C(O)C2(F)F)c(=O)n1 (stereo unspecified) | 90.4% and 93.2% and 92.8%
Cc1cn(C2CC(N=[N+]=[N-])C(CO)O2)c(=O)[nH]c1=O (stereo unspecified) | -35.3% and 18.4%
CC(C=CC(=O)NO)=CC(C)C(=O)c1ccc(N(C)C)cc1 (stereo unspecified) | 100%
NC(=S)NN=Cc1ncccc1N | 77.8%
CC(C)(C#N)c1ccc(N2C(=O)OCc3cnc4ccc(-c5cnc6ccccc6c5)cc4c32)cc1 | 28.2%
CC1CN(c2c(F)c(N)c3c(=O)c(C(=O)O)cn(C4CC4)c3c2F)CC(C)N1 (stereo unspecified) | -0.774%
CCCCN(Cc1ccc(C(=O)NO)cc1)C(=O)Nc1ccccc1 | 61.3% and 51.1%
O=c1[nH]cnc2c1ncn2C1OC(CO)C(O)C1O (stereo unspecified) | -20.2% and -47.1%
Cc1cc(C=CC#N)cc(C)c1Nc1ccnc(Nc2ccc(C#N)cc2)n1 | -20.2%
CC(Oc1cc(-c2cnn(C3CCNCC3)c2)cnc1N)c1c(Cl)ccc(F)c1Cl (stereo unspecified) | 12.6%
O=C(O)c1cc2cccc([N+](=O)[O-])c2[nH]1 | -2.59%
O=c1[nH]c(=O)n(C2CC(O)C(CO)O2)cc1I (stereo unspecified) | -31.8%
